Screening results from PubChem BioAssay.
L3MBTL1 block: qHTS Assay for the Inhibitors of L3MBTL1; Lethal(3)malignant brain tumor-like protein 1 (Homo sapiens), Q9Y468; AlphaScreen L3MBTL1–H3K9me1 peptide binding; Potency, µM (doses to about 57.1 µM), hits mostly inhibitors; 0.66% of 230,000 active; AID 485360, 2010; further: nearly all actives have a fitted effect of over 60% in size
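L3MBTL1 50 nM + b-AHA-H3(1-15)K9me1 75 nM, 30 min RT; compound added, 30 min RT; streptavidin donor/Ni-chelate acceptor beads 10 ug/mL each final, 30 min RT dark; AlphaScreen read.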
JMJD2E inh: qHTS Assay for Inhibitors of Human Jumonji Domain Containing 2E (JMJD2E) | Lysine-specific demethylase 4E (Homo sapiens), B2RXH2 | JMJD2E catalytic domain, FDH-coupled NADH fluorescence (FDH is formaldehyde dehydrogenase) | Potency, µM (highest dose often 57.1 µM), usual class: inhibitors | 1.6% of 230,000 active; active means well fitted inhibition curve with a large enough effect, not every such curve was filed as active; inconclusive means small, poorly fitted or top-dose-only effect, or another doubt; inactive means no such curve, though single readings can be large or run the other way; further: nearly all actives have a fitted effect of over 50% in size
Target sequence (B2RXH2 1-337 limits assumed): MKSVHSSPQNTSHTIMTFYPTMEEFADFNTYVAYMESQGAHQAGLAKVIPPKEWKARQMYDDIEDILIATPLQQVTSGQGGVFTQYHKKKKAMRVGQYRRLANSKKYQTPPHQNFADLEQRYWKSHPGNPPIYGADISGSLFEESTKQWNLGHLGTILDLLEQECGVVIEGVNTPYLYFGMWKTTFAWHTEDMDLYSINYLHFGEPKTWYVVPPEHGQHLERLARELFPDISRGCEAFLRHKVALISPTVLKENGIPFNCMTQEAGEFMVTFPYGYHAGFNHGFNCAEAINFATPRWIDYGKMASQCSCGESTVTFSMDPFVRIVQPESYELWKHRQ
APEX1 inh: qHTS Assay for Inhibitors of the Human Apurinic/apyrimidinic Endonuclease 1 (APE1). DNA repair nuclease/redox regulator APEX1 (Homo sapiens), P27695. recombinant APE1, TAMRA/BHQ-2 abasic DNA cleavage fluorescence. Potency, µM (titrated, usually from 65.8 µM), hits mostly inhibitors. 0.35% of 350,000 active; further: nearly all actives have a fitted effect of over 55% in size
Target sequence (P27695 whole entry, looked up): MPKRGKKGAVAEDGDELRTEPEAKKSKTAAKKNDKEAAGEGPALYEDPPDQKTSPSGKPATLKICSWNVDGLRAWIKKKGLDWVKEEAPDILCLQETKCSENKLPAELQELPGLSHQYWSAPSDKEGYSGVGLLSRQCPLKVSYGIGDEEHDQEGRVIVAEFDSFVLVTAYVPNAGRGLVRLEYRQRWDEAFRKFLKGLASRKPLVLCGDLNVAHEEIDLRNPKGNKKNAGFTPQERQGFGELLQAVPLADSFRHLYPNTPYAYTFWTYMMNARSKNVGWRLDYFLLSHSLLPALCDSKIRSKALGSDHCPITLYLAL
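Incision of a quenched TAMRA/BHQ-2 THF abasic-site duplex (50 nM) by 0.75 nM APE1, after 15 min compound preincubation, measured as fluorescence increase over three 60 s reads. Values normalized to buffer, DMSO and NSC13755 control wells.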
GCN5L2 inh: qHTS Assay for Inhibitors of GCN5L2; Histone acetyltransferase KAT2A (Homo sapiens), Q92830; GCN5L2 HAT assay, ThioGlo1 CoA-SH fluorescence; Potency, µM (top dose mostly 58.9 µM), actives largely listed as inhibitors; 0.21% of 390,000 active; AID 504327, 2011
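ThioGlo1-coupled HAT assay: 20nM GCN5L2, 70uM acetyl-CoA, 75uM H3(1-25) peptide, pH 7.5. Fluorescence read at 340/540nm at start and after 20 min at room temperature.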
RECQ1 inh-1: qHTS Assay for Inhibitors of RecQ-Like Dna Helicase 1 (RECQ1). RECQ1 DNA unwinding, red fluorescence kinetic read. Potency, µM (titrated, usually from 57.3 µM), hits mostly inhibitors. 0.54% of 240,000 active. ATP-dependent DNA helicase Q1 (Homo sapiens), P46063; further: nearly all actives have a fitted effect of over 30% in size
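RECQ1T1 50 nM; forked duplex (20 bp + 30-nt ss tails) 200 nM, ATP 2 mM final; pH 8.0, 2 mM MgCl2, 2.5 ug/ml poly(dI-dC); 15 min compound preincubation; discontinuous kinetic read over 2 h at RT.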
BLM helicase inh: qHTS Assay for Inhibitors of Bloom's syndrome helicase (BLM). Potency, µM (series often up to 56.1 µM), most hits filed as inhibitors. RecQ-like DNA helicase BLM (Homo sapiens), P54132. recombinant BLM DNA unwinding, fluorescence dequenching. 0.2% of 350,000 active; further: nearly all actives have a fitted effect of over 35% in size
RECQ1 conf: Confirmation qHTS Assay for Inhibitors of RecQ-Like Dna Helicase 1 (RECQ1) | shares compounds with RECQ1 inh-1 | RECQ1 helicase DNA unwinding, fluorescence | Potency, µM (top dose mostly 229 µM), usual class: inhibitors | 28% of 610 active | AID 2708, 2010; further: nearly all actives have a fitted effect of over 45% in size
RECQ1 ADP FP: Counterscreen for RECQ1 Inhibitors: ADP Fluorescence Polarization Displacement Assay | 27% of 530 active | Potency, µM (titrated, usually from 228 µM), actives largely listed as inhibitors | ADP fluorescence polarization displacement counterscreen | shares compounds with RECQ1 inh-1; further: nearly all actives have a fitted effect of over 45% in size
RECQ1 inh-2: Confirmation qHTS Assay for Inhibitors of RecQ-Like Dna Helicase 1 (RECQ1) - Round 2 Cherry Picks; shares compounds with RECQ1 inh-1; recombinant RECQ1 DNA unwinding, red fluorescence; Potency, µM (series often up to 119 µM), usual class: inhibitors; 15% of 1,100 active; AID 504841, 2011; further: nearly all actives have a fitted effect of over 50% in size
Each line names hits and unclear results; the compound was inactive in the other large screens (follow-up assays come after a bar, where shown); ! = repeats disagree. This excerpt belongs to a sample that is enriched for hits. Unless noted, the call rests on the fitted dose curve; in most records, active means well fitted curve in the direction sought with a large enough effect; inconclusive means small, poorly fitted or top-dose-only effect, or another doubt; inactive means no such curve, though single readings can be large; an effect the other way counts as inactive or inconclusive.

CC(C)CNc1nc(S(=O)(=O)c2ccccc2)c(Cl)s1	none
Cc1ccc(-c2noc(C3CCCN(S(=O)(=O)c4ccc5ccccc5c4)C3)n2)o1 (centres undefined)	none (no result: L3MBTL1 block)
CC(=O)Oc1ccc(C(=O)Nc2ccc3c(c2)C(=O)N(CCC(=O)O)C3=O)cc1	JMJD2E inh inconclusive (no result: L3MBTL1 block) | RECQ1 conf inconclusive | RECQ1 ADP FP inconclusive
COc1ccc(OCC(=O)Nc2nc3ccc(NC(C)=O)cc3s2)cc1	JMJD2E inh inconclusive, RECQ1 inh-1 inconclusive | RECQ1 inh-2 inconclusive
O=C(NCC1CCCCC1)c1cccc(-c2ccc(O)cc2)c1	none (no result: L3MBTL1 block, JMJD2E inh, RECQ1 inh-1)
COC(=O)c1ccc(C2=NOC(C)(c3nnc(Cc4ccccc4)o3)C2)cc1 (centres undefined)	none (no result: JMJD2E inh, RECQ1 inh-1, BLM helicase inh)
CCOc1ccccc1-c1nnc2n1N=C(c1cc(OC)cc(OC)c1)CS2	none (no result: L3MBTL1 block, JMJD2E inh, GCN5L2 inh)
O=C(N/N=C/c1ccc[nH]1)c1ccccc1O	RECQ1 inh-1 3.5µM | RECQ1 conf inactive | RECQ1 ADP FP inactive
COc1ccc(CC(=O)Nc2ccc(C(=O)NC(C)(C)C)cc2)cc1OC	none
Cc1ccc(S(=O)(=O)N2CCCC(C(=O)Nc3cccnc3)C2)cc1 (centres undefined)	none (no result: L3MBTL1 block)
CC1(OC(=O)c2cnc3ccccc3n2)C(=O)C=C2C=C(C3CC3)OC=C2C1=O (centres undefined)	RECQ1 inh-1 13µM (no result: L3MBTL1 block, GCN5L2 inh) | RECQ1 inh-2 inactive
O=C(c1cc(-c2ccco2)on1)N1CCCc2ccccc21	RECQ1 inh-1 40µM | RECQ1 inh-2 inconclusive
COC(=O)[C@@]1(Cc2ccc(OC)cc2)[C@H]2c3cc(C(=O)N(C)C)n(Cc4nc5ccccc5[nH]4)c3C[C@H]2CN1C(=O)c1ccccc1	JMJD2E inh inconclusive (no result: L3MBTL1 block, GCN5L2 inh)
O=C1NC(=Nc2ccc3ccccc3c2)S/C1=C/c1ccco1	L3MBTL1 block 28µM, APEX1 inh inconclusive, GCN5L2 inh inconclusive, RECQ1 inh-1 inconclusive, BLM helicase inh 18µM | RECQ1 inh-2 inconclusive
CCc1ccccc1NC(=O)Cn1c(=O)n(-c2ccc(C)c(C)c2)c(=O)c2oc3ccccc3c21	none (no result: L3MBTL1 block, JMJD2E inh, APEX1 inh, RECQ1 inh-1)
O=C(NCc1n[nH]c(=S)n1-c1cccc(C(F)(F)F)c1)c1ccc(S(=O)(=O)N2CCCC2)cc1	none (no result: L3MBTL1 block) | RECQ1 conf inactive | RECQ1 ADP FP inactive
O=C(NCCOc1ccccc1)C1=CC=CN2CCS(=O)(=O)N=C12	none (no result: JMJD2E inh, RECQ1 inh-1, BLM helicase inh)
COc1cccc(-c2cn3c(n2)sc2cc(C(=O)NCCc4ccccc4)ccc23)c1	none (no result: L3MBTL1 block, JMJD2E inh, APEX1 inh, RECQ1 inh-1)
O=C(N/N=C/c1ccccc1C(=O)O)c1ccc(COc2cccc3cccnc23)cc1	none | RECQ1 conf inactive | RECQ1 ADP FP inactive
CC[C@H](C)[C@H](NC(=O)[C@H](Cc1ccc(O)cc1)NC(=O)[C@@H](NC(=O)[C@@H](N)CCCN=C(N)N)C(C)C)C(=O)N[C@@H](Cc1cnc[nH]1)C(=O)N1CCC[C@H]1C(=O)N[C@@H](Cc1ccccc1)C(=O)O	none (no result: L3MBTL1 block, JMJD2E inh)
O=C(CSc1ncnc2scc(-c3ccccc3)c12)N1CCN(Cc2ccc3c(c2)OCO3)CC1	L3MBTL1 block inconclusive, GCN5L2 inh inconclusive, RECQ1 inh-1 13µM | RECQ1 conf inconclusive | RECQ1 inh-2 inactive
CCSc1ccccc1C(=O)NCc1ccco1	none (no result: L3MBTL1 block)
O=C(Oc1ccc2ccccc2c1)c1cncc(Br)c1	none (no result: L3MBTL1 block)
CC(C)=C1C(=O)NN(c2ccc(F)c(Cl)c2)C1=O	RECQ1 inh-1 32µM | RECQ1 inh-2 inactive
Nc1ccc(-c2nc3ccc(C(=O)O)cc3s2)cc1	JMJD2E inh inconclusive, APEX1 inh inconclusive, GCN5L2 inh 28µM, RECQ1 inh-1 inconclusive | RECQ1 inh-2 inactive
O=C(O)c1ccccc1NC(=S)NC(=O)c1sc2ccccc2c1Cl	JMJD2E inh inconclusive (no result: L3MBTL1 block)
C=C1c2c(Cl)ccc(O)c2C(O)=C2C(=O)[C@@]3(O)C(O)=C(C(N)=O)C(=O)[C@@H](N(C)C)[C@@H]3[C@@H](O)[C@H]12	JMJD2E inh inconclusive, GCN5L2 inh 6.3µM, RECQ1 inh-1 3.5µM (no result: L3MBTL1 block, APEX1 inh) | RECQ1 conf inactive | RECQ1 ADP FP 32µM
COC(=O)c1ccc([C@@H]2Nc3c(cccc3C(F)(F)F)[C@@H]3C=CC[C@@H]32)cc1	none (no result: L3MBTL1 block, JMJD2E inh, APEX1 inh, RECQ1 inh-1)
Cc1cccc(NC(=O)C2C(c3ccccc3)C2(Cl)Cl)c1 (centres undefined)	RECQ1 inh-1 inconclusive | RECQ1 inh-2 inactive
Cc1c(N2C(=O)CS/C2=N\N=C\c2ccccc2O)c(=O)n(-c2ccccc2)n1C	none | RECQ1 conf inactive | RECQ1 ADP FP inactive
O=C(NCc1ccc(F)cc1)c1c2c(nc3ccccc13)CCC2	L3MBTL1 block inconclusive, JMJD2E inh inconclusive, RECQ1 inh-1 inconclusive
O=C1NC(=Nc2ccc(O)cc2)S/C1=C/c1ccco1	APEX1 inh inconclusive (no result: L3MBTL1 block)
COc1ccc(CC(=O)Nc2ccc(C(=O)Nc3ccccc3C(=O)O)cc2)cc1OC	none | RECQ1 conf inactive | RECQ1 ADP FP inactive
O=C(N/N=C/c1ccc[nH]1)c1ccc(O)cc1	JMJD2E inh inconclusive
CC(C)CCN1C(=O)c2ccc(C(=O)Nc3cc(C(=O)O)cc(C(=O)O)c3)cc2C1=O	none (no result: JMJD2E inh, RECQ1 inh-1)
Nc1nc(Nc2cccc(Cl)c2)nc(NCc2ccco2)c1[N+](=O)[O-]	RECQ1 inh-1 inconclusive, BLM helicase inh inconclusive | RECQ1 inh-2 79µM
COc1cc(OC)c(S(=O)(=O)Nc2ccccc2N2CCOCC2)cc1NC(C)=O	none
Nc1nc(Nc2ccc(Cl)cc2)nc(NCc2ccco2)c1[N+](=O)[O-]	RECQ1 inh-1 16µM, BLM helicase inh inconclusive | RECQ1 conf 32µM | RECQ1 ADP FP inactive | RECQ1 inh-2 79µM
c1ccc(-c2csc3ncnc(N4CCN(Cc5ccc6c(c5)OCO6)CC4)c23)cc1	none (no result: L3MBTL1 block, JMJD2E inh, RECQ1 inh-1)
